Experimental data from PMC7862700, “An all-to-all approach to the identification of sequence-specific readers for epigenetic DNA modifications on cytosine”.

Legend:
Experiment in all cases: DAPPL (digital affinity profiling via proximity ligation, sequencing); 10 mM Tris-HCl pH 7.5, 50 mM NaCl, 1 mM DTT, 4% glycerol, room temperature, 30 min; GST-TFs on glutathione beads, 16-mer random dsDNA library, 0.1% formaldehyde crosslink after washing; high values mean tight binding
Details in all cases: protein: recombinant; tags: N-terminal GST; dsDNA, one strand shown
[1] = molecular target: T1, ERF (Homo sapiens, UniProt P50548 1-548)
T1 sequence: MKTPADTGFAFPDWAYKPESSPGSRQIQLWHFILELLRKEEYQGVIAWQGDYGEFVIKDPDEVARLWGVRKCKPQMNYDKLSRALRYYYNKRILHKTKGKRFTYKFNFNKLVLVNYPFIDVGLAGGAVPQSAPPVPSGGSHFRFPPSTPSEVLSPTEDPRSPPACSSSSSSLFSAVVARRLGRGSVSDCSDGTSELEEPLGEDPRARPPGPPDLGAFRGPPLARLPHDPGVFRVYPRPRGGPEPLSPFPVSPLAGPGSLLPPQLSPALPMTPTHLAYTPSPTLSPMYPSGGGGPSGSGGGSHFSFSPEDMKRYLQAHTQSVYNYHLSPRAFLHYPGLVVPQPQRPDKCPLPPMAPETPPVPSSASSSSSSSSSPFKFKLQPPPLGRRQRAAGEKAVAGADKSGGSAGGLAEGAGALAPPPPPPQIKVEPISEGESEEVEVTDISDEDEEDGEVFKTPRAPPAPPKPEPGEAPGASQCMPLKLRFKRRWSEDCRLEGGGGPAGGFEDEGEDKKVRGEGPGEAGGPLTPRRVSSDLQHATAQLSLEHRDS
In short: (§1)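 Binding signal is each hexamer's read frequency for a factor divided by its frequency in the tag-only sample. The factors were GST-fused human transcription factors from yeast, captured on glutathione beads, DNA-barcoded and pooled with that sample. Pools were incubated with 200 nmole of a random double-stranded 16-mer DNA library in Tris/NaCl/DTT/glycerol buffer at room temperature for 30 min, then washed, crosslinked with 0.1% formaldehyde, proximity-ligated with BsaI/T4 ligase (1 h, 37 °C), PCR-amplified and sequenced on an Illumina NextSeq500.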

[2] = molecular target: T2, ETV3L (Homo sapiens, UniProt Q6ZN32 1-361)
T2 sequence: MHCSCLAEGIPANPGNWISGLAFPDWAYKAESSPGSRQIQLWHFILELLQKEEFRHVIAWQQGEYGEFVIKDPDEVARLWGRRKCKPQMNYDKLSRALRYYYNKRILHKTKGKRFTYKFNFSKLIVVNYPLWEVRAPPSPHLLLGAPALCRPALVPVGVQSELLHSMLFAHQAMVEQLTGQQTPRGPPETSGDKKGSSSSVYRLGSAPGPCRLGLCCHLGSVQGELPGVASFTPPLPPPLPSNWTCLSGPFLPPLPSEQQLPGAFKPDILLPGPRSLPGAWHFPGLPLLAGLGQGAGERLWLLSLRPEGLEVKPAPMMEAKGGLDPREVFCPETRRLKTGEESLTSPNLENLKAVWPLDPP
In short: as §1

[3] = molecular target: T3, ETS2 (Homo sapiens, UniProt P15036 1-469)
T3 sequence: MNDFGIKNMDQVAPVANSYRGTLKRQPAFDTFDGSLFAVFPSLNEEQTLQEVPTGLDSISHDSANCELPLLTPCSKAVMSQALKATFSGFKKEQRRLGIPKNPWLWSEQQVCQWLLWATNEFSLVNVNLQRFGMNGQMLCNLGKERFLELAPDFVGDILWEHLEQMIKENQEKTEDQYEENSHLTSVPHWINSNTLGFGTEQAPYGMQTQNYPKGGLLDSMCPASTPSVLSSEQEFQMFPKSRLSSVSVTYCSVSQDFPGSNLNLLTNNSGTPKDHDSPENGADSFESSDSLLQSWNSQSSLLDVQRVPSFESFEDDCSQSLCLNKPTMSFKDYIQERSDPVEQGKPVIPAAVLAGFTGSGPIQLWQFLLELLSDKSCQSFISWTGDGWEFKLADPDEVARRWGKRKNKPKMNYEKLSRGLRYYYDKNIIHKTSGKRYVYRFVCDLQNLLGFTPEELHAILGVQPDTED
In short: as §1

[4] = molecular target: T4, SPDEF (Homo sapiens, UniProt O95238 1-335)
T4 sequence: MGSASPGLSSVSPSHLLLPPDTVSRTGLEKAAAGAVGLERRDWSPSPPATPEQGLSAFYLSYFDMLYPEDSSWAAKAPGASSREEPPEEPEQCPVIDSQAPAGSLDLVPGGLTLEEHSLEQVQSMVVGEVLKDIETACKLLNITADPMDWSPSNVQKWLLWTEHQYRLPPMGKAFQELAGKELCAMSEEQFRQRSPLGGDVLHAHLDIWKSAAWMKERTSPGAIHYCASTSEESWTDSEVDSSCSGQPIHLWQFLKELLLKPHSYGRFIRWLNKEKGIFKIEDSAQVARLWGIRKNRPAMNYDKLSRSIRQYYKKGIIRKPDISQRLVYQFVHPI
In short: as §1

[5] = molecular target: T5, ETV7 (Homo sapiens, UniProt Q9Y603 1-341)
T5 sequence: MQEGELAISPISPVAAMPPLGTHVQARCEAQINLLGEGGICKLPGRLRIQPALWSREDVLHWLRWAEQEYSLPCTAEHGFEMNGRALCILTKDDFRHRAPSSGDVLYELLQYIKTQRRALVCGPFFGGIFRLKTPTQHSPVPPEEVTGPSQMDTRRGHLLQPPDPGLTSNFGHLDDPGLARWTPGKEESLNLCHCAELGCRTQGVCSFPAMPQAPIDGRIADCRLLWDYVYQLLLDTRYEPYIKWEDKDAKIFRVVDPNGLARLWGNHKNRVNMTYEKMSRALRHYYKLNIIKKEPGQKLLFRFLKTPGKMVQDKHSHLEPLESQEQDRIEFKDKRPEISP
In short: as §1

[6] = molecular target: T6, ELF5 (Homo sapiens, UniProt Q9UKW6-2 1-255)
T6 sequence: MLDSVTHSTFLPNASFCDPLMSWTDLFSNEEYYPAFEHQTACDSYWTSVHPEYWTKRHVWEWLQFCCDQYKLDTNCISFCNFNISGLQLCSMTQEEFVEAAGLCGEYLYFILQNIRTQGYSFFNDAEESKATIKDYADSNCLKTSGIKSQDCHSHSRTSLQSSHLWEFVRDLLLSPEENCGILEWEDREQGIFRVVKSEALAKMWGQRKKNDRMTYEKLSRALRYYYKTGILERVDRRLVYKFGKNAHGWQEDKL
In short: as §1

[7] = molecular target: T7, ETV3 (Homo sapiens, UniProt P41162-2 1-143)
T7 sequence: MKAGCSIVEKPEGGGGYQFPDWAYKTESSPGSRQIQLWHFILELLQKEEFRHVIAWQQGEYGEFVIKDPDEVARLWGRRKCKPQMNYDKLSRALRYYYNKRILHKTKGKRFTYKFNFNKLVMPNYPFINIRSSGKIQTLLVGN
In short: as §1

[8] = molecular target: ETV6 (Homo sapiens, UniProt P41212 1-452)
Chain of ETV6 (P41212 whole entry): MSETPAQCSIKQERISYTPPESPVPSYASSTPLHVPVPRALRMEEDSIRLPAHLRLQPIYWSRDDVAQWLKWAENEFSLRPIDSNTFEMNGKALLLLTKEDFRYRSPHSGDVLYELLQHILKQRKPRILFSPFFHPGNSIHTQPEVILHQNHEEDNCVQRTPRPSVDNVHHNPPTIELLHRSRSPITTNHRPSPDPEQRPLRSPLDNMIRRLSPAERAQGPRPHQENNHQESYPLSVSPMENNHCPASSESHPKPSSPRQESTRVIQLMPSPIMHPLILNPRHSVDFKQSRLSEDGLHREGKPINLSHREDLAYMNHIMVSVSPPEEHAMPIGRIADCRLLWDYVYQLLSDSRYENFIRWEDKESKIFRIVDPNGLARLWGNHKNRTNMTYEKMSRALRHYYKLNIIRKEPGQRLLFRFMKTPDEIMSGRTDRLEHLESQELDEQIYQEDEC
In short: as §1

| Sequence | binding signal [1] | binding signal [2] | binding signal [3] | binding signal [4] | binding signal [5] | binding signal [6] | binding signal [7] | binding signal [8] |
| --- | --- | --- | --- | --- | --- | --- | --- | --- |
| CTATTA | 1.08 fold enrichment (6-mer frequency, TF over GST control) | 1.11 fold enrichment (6-mer frequency, TF over GST control) | 1.14 fold enrichment (6-mer frequency, TF over GST control) | 1.07 fold enrichment (6-mer frequency, TF over GST control) | 1.07 fold enrichment (6-mer frequency, TF over GST control) | 1.1 fold enrichment (6-mer frequency, TF over GST control) | 1.05 fold enrichment (6-mer frequency, TF over GST control) | 1.14 fold enrichment (6-mer frequency, TF over GST control) |
| GTTTTC | 1.34 fold enrichment (6-mer frequency, TF over GST control) | 1.27 fold enrichment (6-mer frequency, TF over GST control) | 1.16 fold enrichment (6-mer frequency, TF over GST control) | 1.08 fold enrichment (6-mer frequency, TF over GST control) | 1.36 fold enrichment (6-mer frequency, TF over GST control) | 1.31 fold enrichment (6-mer frequency, TF over GST control) | 1.29 fold enrichment (6-mer frequency, TF over GST control) | 1.23 fold enrichment (6-mer frequency, TF over GST control) |
| CACACT | 1.22 fold enrichment (6-mer frequency, TF over GST control) | 1.12 fold enrichment (6-mer frequency, TF over GST control) | 1.14 fold enrichment (6-mer frequency, TF over GST control) | 1.13 fold enrichment (6-mer frequency, TF over GST control) | 1.14 fold enrichment (6-mer frequency, TF over GST control) | 1.18 fold enrichment (6-mer frequency, TF over GST control) | 1.18 fold enrichment (6-mer frequency, TF over GST control) | 1.15 fold enrichment (6-mer frequency, TF over GST control) |
| CTCTAA | 1.44 fold enrichment (6-mer frequency, TF over GST control) | 1.37 fold enrichment (6-mer frequency, TF over GST control) | 1.32 fold enrichment (6-mer frequency, TF over GST control) | 1.19 fold enrichment (6-mer frequency, TF over GST control) | 1.27 fold enrichment (6-mer frequency, TF over GST control) | 1.34 fold enrichment (6-mer frequency, TF over GST control) | 1.24 fold enrichment (6-mer frequency, TF over GST control) | 1.26 fold enrichment (6-mer frequency, TF over GST control) |
| TATGCG | 1.23 fold enrichment (6-mer frequency, TF over GST control) | 1.39 fold enrichment (6-mer frequency, TF over GST control) | 1.43 fold enrichment (6-mer frequency, TF over GST control) | 1.36 fold enrichment (6-mer frequency, TF over GST control) | 1.51 fold enrichment (6-mer frequency, TF over GST control) | 1.32 fold enrichment (6-mer frequency, TF over GST control) | 1.58 fold enrichment (6-mer frequency, TF over GST control) | 1.22 fold enrichment (6-mer frequency, TF over GST control) |
| TGATTT | 1.17 fold enrichment (6-mer frequency, TF over GST control) | 1.29 fold enrichment (6-mer frequency, TF over GST control) | 1.28 fold enrichment (6-mer frequency, TF over GST control) | 1.21 fold enrichment (6-mer frequency, TF over GST control) | 1.24 fold enrichment (6-mer frequency, TF over GST control) | 1.23 fold enrichment (6-mer frequency, TF over GST control) | 1.24 fold enrichment (6-mer frequency, TF over GST control) | 1.23 fold enrichment (6-mer frequency, TF over GST control) |
| TGTTGA | 1.13 fold enrichment (6-mer frequency, TF over GST control) | 1.17 fold enrichment (6-mer frequency, TF over GST control) | 1.11 fold enrichment (6-mer frequency, TF over GST control) | 1.23 fold enrichment (6-mer frequency, TF over GST control) | 1.18 fold enrichment (6-mer frequency, TF over GST control) | 1.08 fold enrichment (6-mer frequency, TF over GST control) | 1.11 fold enrichment (6-mer frequency, TF over GST control) | 1.01 fold enrichment (6-mer frequency, TF over GST control) |
| CCGCCA | 1.36 fold enrichment (6-mer frequency, TF over GST control) | 1.33 fold enrichment (6-mer frequency, TF over GST control) | 1.22 fold enrichment (6-mer frequency, TF over GST control) | 1.29 fold enrichment (6-mer frequency, TF over GST control) | 1.26 fold enrichment (6-mer frequency, TF over GST control) | 1.47 fold enrichment (6-mer frequency, TF over GST control) | 1.43 fold enrichment (6-mer frequency, TF over GST control) | 1.26 fold enrichment (6-mer frequency, TF over GST control) |
